# The panel holds about 83,000 compounds, 20% with a hit somewhere; the sample as a whole holds those more often.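 Interpretation: 100, growth as untreated; towards 0, rising growth inhibition; 0, no net growth; 0 to -100, cell death. Compounds scoring below 10 were considered active.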 Unmarked numbers belong to inactive results. Active and inactive are the calls of the source.
# Assays:
# Test in all cases: NCI-60 one-dose screen, 48 h (100 = growth as untreated, 0 = no growth, -100 = all killed)
# SK-MEL-2 melanoma = details: 10 µM unless noted
# EKVX NSCLC = details: 10 µM unless noted
# SN12C renal = details: 10 µM unless noted
# TK-10 renal = details: 10 µM unless noted
# ACHN renal = details: 10 µM unless noted
# CAKI-1 renal = details: 10 µM unless noted
# A498 renal = details: 10 µM
# HL-60(TB) leukemia = details: 10 µM unless noted
# CCRF-CEM leukemia = details: 10 µM unless noted
# MOLT-4 leukemia = details: 10 µM unless noted
# RPMI-8226 leukemia = details: 10 µM unless noted
# OVCAR-8 ovarian = details: 10 µM unless noted
# OVCAR-5 ovarian = details: 10 µM unless noted
# OVCAR-4 ovarian = details: 10 µM unless noted
# SK-OV-3 ovarian = details: 10 µM unless noted
# IGROV1 ovarian = details: 10 µM unless noted
# OVCAR-3 ovarian = details: 10 µM unless noted
# HS 578T breast = details: 10 µM unless noted
# UO-31 renal = details: 10 µM unless noted
# SR leukemia = details: 10 µM unless noted
SMILES,growth (SK-MEL-2 melanoma),growth (EKVX NSCLC),growth (SN12C renal),growth (TK-10 renal),growth (ACHN renal),growth (CAKI-1 renal),growth (A498 renal),growth (HL-60(TB) leukemia),growth (CCRF-CEM leukemia),growth (MOLT-4 leukemia),growth (RPMI-8226 leukemia),growth (OVCAR-8 ovarian),growth (OVCAR-5 ovarian),growth (OVCAR-4 ovarian),growth (SK-OV-3 ovarian),growth (IGROV1 ovarian),growth (OVCAR-3 ovarian),growth (HS 578T breast),growth (UO-31 renal),growth (SR leukemia)
C=CCCCCCCCCC(=O)[O-].C=CCCCCCCCCC(=O)[O-].[Zn+2],111%,98.7%,101%,115%,101%,90%,92.7%,95.1%,104%,103%,95.2%,96.6%,106%,115%,112%,105%,118%,105%,–,–
CC(=O)[O][Hg][c]1c(N)c(C)cc(C)c1F,11.6%,–,5.86% (active),97.4%,62.9%,45.8%,101%,-12.7% (active),-6.01% (active),-11.2% (active),-12.3% (active),-29.5% (active),47.3%,42%,69.8%,-32.7% (active),-45.8% (active),26.8%,35.1%,-11.2% (active)
COC(=O)[C@@H](C)C[C@H](Cc1ccccc1)NC(=O)c1csc([C@@H](C[C@H](C(C)C)N(C)C(=O)[C@@H](NC(=O)[C@H]2CCCCN2C)C(C)C)OC(C)=O)n1,16.3%,29.6%,23.3%,–,12.6%,12.8%,-7.32% (active),-47.8% (active),0.404% (active),4.52% (active),8.34% (active),22.7%,26.4%,44.6%,13.4%,25.7%,-24.4% (active),-2.62% (active),42%,6.8% (active)
CC(C)[C@@H]1NC(=O)[C@]2(C)CSC(=N2)c2csc(n2)CNC(=O)C[C@@H](/C=C/CCS)OC1=O,-28.2% (active),32.4%,31.7%,–,5.8% (active),–,-74.8% (active),8.48% (active),9.97% (active),–,-15.4% (active),-11.9% (active),25%,27.7%,-12.6% (active),0.877% (active),-21.3% (active),7.81% (active),10.4%,12%
CC[C@H](C)[C@H](NC(=O)N[C@@H](C)c1ccccc1)C(=O)N(C)[C@H](C[C@@H](OC(C)=O)c1nc(C(=O)N[C@@H](Cc2ccccc2)C[C@H](C)C(=O)OC)cs1)C(C)C,-14.9% (active),36.7%,39.9%,–,21.5%,–,-4.53% (active),-16.9% (active),10.7%,21.7%,16.1%,11.6%,17.8%,37.1%,36.1%,24.1%,-36.6% (active),0.903% (active),28.5%,3.11% (active)
COc1ccc(C(O)(C(=O)O)c2ccc(OC)cc2)cc1,78.8%,85%,–,88.2%,85.8%,100%,95.3%,96.9%,79.8%,87.1%,78.2%,93.3%,103%,97.8%,99.1%,87.5%,106%,94.6%,87.6%,102%
COc1cc([C@@H]2c3cc4c(cc3[C@H](OC(C)=O)[C@H]3COC(=O)[C@@H]23)OCO4)cc(OC)c1OC,40.2%,33.1%,–,41.8%,29.8%,–,-15.7% (active),-1.71% (active),22.6%,16.4%,23.6%,6.28% (active),26.4%,29.9%,-10.2% (active),16.8%,13.2%,7.08% (active),38.9%,15.6%
C#Cc1ccc2c(c1)C(c1ccccc1)=NCC(=O)N2C,25.5%,50.2%,–,66.1%,52%,51.3%,26.7%,1.49% (active),48.9%,39.5%,64.5%,63.3%,85.5%,90.9%,31.6%,–,9.19% (active),56.4%,67.8%,38.3%

# — PubChem BioAssay (NCI)
